This is a sample that favours compounds with a hit; in the whole collection about 2.6% have one here.
LGR2 inh: blocks bursicon-induced cAMP signaling via Drosophila LGR2; AID 720647; 0.35% of 380,000 active; inhibition, % at 9.99 µM; HEK293 LGR2, CRE-luciferase, bursicon-stimulated, 4 h;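 active means drop in luminescence signal, shown as inhibition above about 50% in the replicate tests, limit read from the data, passing the limit was not always enough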;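 further: agonist challenge used bursicon conditioned medium at about half maximal strength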
EWS-Fli inh: blocks EWS/Fli oncoprotein-driven transcription; A673 NR0B1-luciferase reporter, viability-normalised; inhibition, % at 12.6 µM; 0.67% of 350,000 active;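 active means mean inhibition of at least 50% after viability correction, with every replicate also passing that limit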;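 further: firefly luciferase signal divided by Alamar Blue viability fluorescence both relative to DMSO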
KKLEB tox: counter-screen for CF NF-kB inhibitors: cytotoxicity; KKLEB CF airway cells viability, ATPlite luminescence, overnight; stronger effect = lower value; cells stimulated with P. aeruginosa culture filtrate; AID 602141; 0.36% of 360,000 active; activity change (cytotoxicity), % at 5 µM;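 active means corrected activity change at or below -50% at 5 µM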
CF NFkB inh: cystic fibrosis NF-kB activation inhibition; KKLEB NF-kB-GFP reporter, PAF-induced, GFP fluorescence overnight; inhibition, % at 5 µM; 0.86% of 360,000 active;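 active means at least 50% inhibition at 5 µM, scaled per plate between neutral and stimulator controls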;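 further: PAF is a Pseudomonas aeruginosa culture filtrate used as stimulus; plate controls were PAF-stimulated DMSO wells for no effect and unstimulated DMSO wells for full effect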
TROY signal inh: blocks TROY-dependent signaling in reporter cells | Q293 LMP1-TROYcd NF-kB luciferase reporter, 4 h | inhibition, % at 10 µM | 0.98% of 360,000 active | AID 1347056;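 active means compounds whose plate-normalised and pattern-corrected inhibition of the luciferase reporter signal at the single screening dose is 50% or more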
TWEAK-Fn14 inh: TWEAK-Fn14 signaling inhibition | 2% of 360,000 active | inhibition, % at 10 µM | AID 1159606 | TWEAK-stimulated Fn14 reporter cells, luciferase luminescence, 8 h; in the data active means inhibition above about 50%
* hit, by the source's call; ? = inconclusive; . = no result shown.

SMILES | LGR2 inh | EWS-Fli inh | KKLEB tox | CF NFkB inh | TROY signal inh | TWEAK-Fn14 inh
O=C(CN1C(=O)/C(=C2\SC(=S)N(C3CCS(=O)(=O)C3)C2=O)c2ccccc21)Nc1ccc(F)cc1 (stereo not given) | . | 6.9 | -10.0 | 25.7 | -8.6 | 78.4*
Cc1ccccc1CN1[C@@H](Cc2ccccc2)COCCS1(=O)=O | 7.1 | -11.7 | -11.1 | 20.4 | -8.5 | -6.1
O=C1C=C(N2CCOCC2)c2ccccc2C1=O | 29.7 | 48.9 | -75.6* | 84.8* | 12.4 | 9.7
CC(C)=CCc1cc([C@@H]2CC(=O)c3ccc(O)c(CC=C(C)C)c3O2)ccc1O | 26.6 | 5.1 | -7.4 | 35.2 | 43.3 | 57.8*
CC(C)c1nc2sc3c(NCc4ccco4)ncnc3c2c2c1COC(C)(C)C2 | . | . | -66.2* | 77.8* | . | 52.3*
O=C1C(Nc2ccccc2)=C/C(=N/S(=O)(=O)c2cccs2)c2ccccc21 | . | . | -91.1* | 99.5* | 48.3 | 96.9*
C[C@H](CO)N1C[C@H](C)[C@H](CN(C)S(=O)(=O)c2ccc(Cl)cc2)Oc2c(NC(=O)C3CCCCC3)cccc2C1=O | -2.6 | 6.4 | . | . | . | .
CCN(CC(=O)NCc1ccc(Cl)cc1)C(=O)CN1C(=O)NC(CC)(c2ccccc2)C1=O (stereo not given) | 6.5 | . | 9.7 | 3.6 | -10.2 | 90.7*
C=CCSc1nnc(NC(=O)c2cn(CC)c3nc(C)ccc3c2=O)s1 | -10.0 | -2.7 | -3.7 | -2.1 | 5.2 | 89.6*
C[C@H]1CN([C@@H](C)CO)C(=O)Cc2cc(NC(=O)CCC(F)(F)F)ccc2O[C@@H]1CN(C)Cc1ccc(C(F)(F)F)cc1 | 12.5 | 1.9 | . | . | . | .
CCc1ccc(C(=O)COC(=O)c2cc([N+](=O)[O-])ccc2N2CCOCC2)cc1 | -3.2 | ? | -4.0 | 0.9 | -10.0 | 5.3
O=C(O)CSc1nc2sc3c(c2c(=O)n1Cc1ccccc1)CCCCC3 | 3.6 | -49.5 | 0.9 | 6.8 | 57.2* | 50.8*
COc1ccc(CCNC(=O)C2COc3ccccc3O2)cc1OC (stereo not given) | -20.3 | 5.1 | -7.0 | -3.2 | 11.6 | 92.9*
COc1ccc(CNc2oc(COc3ccc(Cl)cc3)nc2C#N)cc1 | . | . | 3.6 | -7.3 | 45.2 | 31.4
COc1ccccc1S(=O)(=O)c1ccccc1[N+](=O)[O-] | 4.0 | -1.1 | -16.4 | 7.7 | -6.8 | 1.9
COc1cc(OC)cc(-c2cc3nc(C)c(CCC(=O)NC(C)CCc4ccco4)c(C)n3n2)c1 (stereo not given) | . | . | -5.8 | -7.6 | 1.0 | 7.7
c1cc(CNc2ccc3c(c2)OCCO3)ccn1 | ? | . | 2.7 | -11.8 | 61.7* | 81.5*
CCn1c2ccccc2c2cc(NC(=O)c3ccc(=O)oc3)ccc21 | -4.1 | 13.5 | 5.4 | 2.0 | -20.5 | -8.4
COc1ccc(S(=O)(=O)N[C@H]2C=C[C@H](CC(=O)O)O[C@H]2CO)cc1 | -5.5 | . | . | . | . | .
O=C(O)C[C@H]1CC[C@H](NC(=O)Nc2ccccc2)[C@@H](CO)O1 | -8.4 | 8.8 | . | . | . | .
CCC(=O)C1CCCN(C(=O)c2ccc3nc(-c4cccc(OC)c4)oc3c2)C1 (stereo not given) | -52.7 | . | -18.8 | 26.1 | 53.4* | 38.7
Cc1ccc(S(=O)(=O)Nc2ccccc2C(=O)Nc2nc(-c3ccc(F)cc3)cs2)cc1 | 32.8 | 13.3 | -57.7* | 49.1 | 75.3* | 93.5*
CC12C=CC(=O)C=C1C(F)CC1C3CCC(O)(C(=O)CO)C3(C)CC(O)C12F (stereo not given) | 11.7 | -3.4 | 24.5 | 69.1* | 9.6 | -3.9
CCCNC(=O)Nc1ccc2c(c1)C(=O)N(C)[C@H]1CC[C@@H](CC(=O)NCc3ccccc3)O[C@@H]1CO2 | 11.7 | 2.8 | . | . | . | .
O=C(NCCc1ccccc1)C1CC(=O)N(c2ccc3c(c2)OCCO3)C1 (stereo not given) | 2.6 | -4.9 | -1.3 | 0.7 | 11.4 | 6.0
SMILES | LGR2 inh | EWS-Fli inh | KKLEB tox | CF NFkB inh | TROY signal inh | TWEAK-Fn14 inh
COc1cccc(C(=O)NC(=S)N2CCN(c3ccc(C(F)(F)F)cc3[N+](=O)[O-])CC2)c1 | 2.3 | 63.8* | -14.8 | -0.3 | 15.9 | -41.0
COc1ccc(CCNc2oc(COc3ccc(Br)cc3)nc2C#N)cc1OC | 5.5 | 2.3 | -4.2 | 4.8 | 59.0* | 24.9
CCc1ccc(OCC(=O)NC(NC(=S)Nc2ccccc2C)C(Cl)(Cl)Cl)cc1 (stereo not given) | 22.4 | 22.1 | 6.0 | 14.9 | 51.1* | 43.9
Cc1cc(C)c(C#N)c(SCc2nnc(-c3ccccc3[N+](=O)[O-])o2)n1 | -109.6 | -63.7 | -1.4 | 0.3 | 44.8 | -11.7
Cc1cccc(C)c1NC(=O)CN(C)CC(=O)Nc1ccccc1Oc1ccccc1 | -6.3 | 1.9 | -5.3 | -1.2 | 0.9 | 51.8*
CCOCCOC(=O)c1[nH]c2c(c1C)C(=O)CC(c1ccccc1)C2 (stereo not given) | -4.3 | ? | -15.0 | 35.9 | 15.3 | -11.1
O=S(=O)(c1ccccc1)N1CCN(c2ncnc3sc(-c4ccccc4)cc23)CC1 | . | . | -2.1 | 6.6 | 37.4 | 81.4*
Nc1nc2ccccc2cc1C(=O)NCCCCc1ccccc1 | . | . | . | . | 13.9 | 53.3*
Cc1noc(C)c1S(=O)(=O)Nc1ccc2c(c1)C(=O)N([C@H](C)CO)C[C@H](C)[C@@H](CN(C)CC1CCCCC1)O2 | 5.0 | -2.6 | . | . | . | .
COc1ccc([N+](=O)[O-])c(S(=O)(=O)c2ccccc2)n1 | 103.9* | 25.3 | -55.4* | 84.7* | 71.7* | 97.3*
O=C(CCS(=O)(=O)c1ccccc1)Nc1ccc(-c2nc3ccccc3s2)cc1 | -77.6 | 30.5 | 1.0 | -19.3 | -11.3 | -11.4
COc1ccc2c3c([nH]c2c1)[C@H](CO)N(C)CC31CN(S(=O)(=O)c2cn(C)cn2)C1 | 3.9 | 2.3 | . | . | . | .
Cn1nc(C(F)(F)F)c2cc(C(=O)Nc3ccc(F)c(Cl)c3)sc21 | 12.7 | 15.6 | -0.7 | 1.3 | 60.9* | 0.7
C[C@H]1CCCCO[C@@H](CN(C)Cc2ccccc2)[C@@H](C)CN([C@@H](C)CO)C(=O)c2cc(NC(=O)c3ccncc3)ccc2O1 | -12.1 | . | . | . | . | .
COc1nc(OC)nc(Oc2ccc(Cl)cc2[N+](=O)[O-])n1 | -8.9 | 5.1 | 8.4 | -6.6 | 10.8 | -1.2
COc1ccccc1N1CCN(C(=O)CSc2ncccc2-c2nc3ccccc3[nH]2)CC1 | 13.0 | . | 7.4 | 0.5 | -4.6 | 56.1*
CN=c1sc(C(=O)Nc2ccccc2)c(C)n1C | -2.8 | 0.4 | 12.8 | 0.5 | -2.9 | -13.1
C=CCC[C@@H](Cc1ccc(F)cc1)C(=O)OC[C@@H](Cc1c[nH]c2ccccc12)NC(=O)[C@@H](CC=C)CC(=O)N(CCO)Cc1ccccc1 | 20.4 | 5.4 | 7.6 | 16.4 | 26.0 | 49.2
CC(=O)OCC(=O)C1=CCC2C3CCC4=CC(=O)C=CC4(C)C3(F)C(OC(C)=O)CC12C (stereo not given) | -16.7 | 13.8 | -3.5 | 36.5 | -10.7 | 28.8
O=C(O)c1ccc(N/N=C/c2ccc(C(F)(F)F)cc2)cc1 | 93.2* | ? | -2.3 | 6.3 | 28.6 | 90.3*
COC(=O)c1cc(C(=O)N2CCN(C(=O)c3ccco3)CC2)cc([N+](=O)[O-])c1 | -19.4 | 6.2 | 3.6 | 8.2 | -12.4 | -6.5
COc1ccc2c(=O)c(-c3nc(C)cs3)coc2c1 | . | . | -8.0 | -38.8 | 22.9 | 79.3*

Screening results as filed in PubChem.
